High-throughput results: PubChem BioAssay, National Center for Advancing Translational Sciences (NCATS)
DRD3 agonist – qHTS of D3 Dopamine Receptor Agonist: qHTS | 410,000 compounds, 0.58% hits | D(3) dopamine receptor (Homo sapiens), P35462 | D3R DiscoveRx beta-arrestin cells, luminescence, 90 min | max activation, %; in the data active = max activation above about 30%
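Agonist mode: compounds and dopamine controls were applied to plated cells for 90 min at 37 degrees C after an overnight attachment at 1500 cells/well. Luminescent read-out followed 30 - 60 minutes at room temperature with DiscoveRx detection reagent.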
DRD3 antagonist – qHTS of D3 Dopamine Receptor Antagonist: qHTS | D(3) dopamine receptor (Homo sapiens), P35462 | D3R cells, DiscoveRx beta-arrestin luminescence, antagonist mode; stronger effect = lower value | max response, negative = inhibition, % | 360,000 compounds, 2.5% hits; in the data active = max response below about -50%; inconclusive = no clear call, values can overlap the other calls
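Cells expressing the human receptor were seeded at 1500 cells/well, incubated overnight at 37 degrees C in 5% CO2, then exposed to library compounds with dopamine controls for 90 minutes at 37 degrees C before luminescent detection.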
PI5P4Ka inh – qHTS for Inhibitors of phosphatidylinositol 5-phosphate 4-kinase (PI5P4K) | 330,000 compounds, 1.2% hits | AID 652105, 2013 | max response, % | Phosphatidylinositol 5-phosphate 4-kinase type-2 alpha (Homo sapiens), P48426 | PI5P4Kalpha enzyme, ADP-Glo luminescence, 60 min; stronger effect = lower value; active = max response of -50% or lower; inconclusive = between -30% and -50%; inactive = -30% or higher; note: value at the top dose of about 77 µM
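Human PI5P4Kalpha with substrate in 0.038 M HEPES pH 7.4, 0.28 mM EGTA, 0.1% CHAPS, 5% DMSO; reaction started with 5 microM ATP (final), 60 min at room temperature. ADP formed read by ADP-Glo luminescence.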
LDHA block – qHTS assay for inhibitors of human lactate dehydrogenase; purified LDHA, NADH/diaphorase-resazurin fluorescence; stronger effect = lower value; activity change, % (values are at about 110 or 230 µM); 480,000 compounds, 0.15% hits; in the data active = activity change below about -30%; inconclusive = mostly about -25% to -30%
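Enzyme activity of human lactate dehydrogenase 5 (2 nM; 0.06 mM NADH, 0.2 mM pyruvate, 5 min, RT) is measured via a resazurin/diaphorase fluorescence readout of residual NADH.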
PI4K2A block – qHTS for small molecular inhibitors of PI4K2A | activity change, negative = inhibition, % at 76.9 µM | 420,000 compounds, 0.13% hits | Phosphatidylinositol 4-kinase type 2-alpha (Homo sapiens), Q9BTU6 | purified PI4K2A, ADP-Glo luminescence, 1 h; stronger effect = lower value; in the data active = activity change below about -50%; inconclusive = mostly about -30% to -49%
Target sequence (Q9BTU6 whole entry, looked up): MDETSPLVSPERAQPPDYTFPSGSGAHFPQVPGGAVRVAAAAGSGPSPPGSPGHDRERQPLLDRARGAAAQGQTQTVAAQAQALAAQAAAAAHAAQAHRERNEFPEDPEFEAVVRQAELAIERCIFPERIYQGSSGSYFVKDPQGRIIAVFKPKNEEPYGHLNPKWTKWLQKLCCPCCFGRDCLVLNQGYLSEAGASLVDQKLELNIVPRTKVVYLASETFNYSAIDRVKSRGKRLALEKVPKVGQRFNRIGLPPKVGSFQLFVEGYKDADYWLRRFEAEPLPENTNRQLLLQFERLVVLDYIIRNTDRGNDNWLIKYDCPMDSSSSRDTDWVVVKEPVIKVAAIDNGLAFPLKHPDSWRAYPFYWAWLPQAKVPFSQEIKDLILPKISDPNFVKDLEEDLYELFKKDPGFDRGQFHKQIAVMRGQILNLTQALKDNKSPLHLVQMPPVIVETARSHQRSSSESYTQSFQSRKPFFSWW
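ADP-Glo luminescence measured ADP generated by PI4K2A enzyme (4 ug/mL before mixing) with 1.2 mM PI substrate (pre-mix) and 300 microM ATP (pre-mix). Tris pH7.5 buffer with MgCl2, Triton X-100; 1 h reaction at ambient temperature.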
Hits are given with their value; - = inactive; ? = inconclusive; . = not tested or not shown; ! = a repeat was not active. Hits are enriched below; roughly 3.3% of the tested compounds scored in any of these assays.

SMILES	DRD3 agonist	DRD3 antagonist	PI5P4Ka inh	LDHA block	PI4K2A block
CC(C)(C)c1ccccc1OCCCCCNCCO	-	-86	.	-	-
CCCCCCCNCc1sccc1C	.	.	.	-	.
Cc1ccc(-c2n[nH]c(=O)c3ccccc23)cc1S(=O)(=O)N1CCOCC1	.	.	.	-	.
CCN(CC)CCN(Cc1cc2cc3c(cc2[nH]c1=O)OCO3)C(=S)NCCCOC	-	-52	-	-	-
CCOc1ccc(Nc2ccnc3cc(Cl)ccc23)cc1	-	-	-	-	-
CSc1ccc(NC(=O)c2cc(F)ccc2F)cc1	.	.	.	-	.
COCCNCCOc1ccccc1-c1ccccc1	-	-82.6	-	-	-
O=C(NC1CCN(Cc2ccccc2)CC1)c1cc2ccccc2[nH]1	.	.	.	-	.
OCCC1CN(CCCc2ccccc2)CCN1Cc1ccccc1 (configuration not stated)	-	-82.0	-	-	-
CS(=O)c1ccc(C(=O)NCc2ccc(-c3nc4ccccc4s3)o2)cc1 (configuration not stated)	.	.	.	-	.
COc1ccc(Cl)cc1NC(=O)NCC1CCN(Cc2cc(C)ccc2C)CC1	-	-85	-	-	-
O=C(ONC(=O)C1CCCCC1C(=O)NOC(=O)c1ccccc1)c1ccccc1 (configuration not stated)	82	-	-	-	-
Cc1cc(C(=O)CSc2nnnn2C2CC2)c(C)n1Cc1cccs1	.	.	.	-	.
C/C(=N\NC(=O)c1ccccc1)c1ccc(-c2ccccc2)cc1	.	.	.	-	.
CNCCCCOc1ccc(Cc2ccccc2)cc1	.	.	.	-	.
Cc1ccc(-c2nc(CC(=O)NCc3ccccc3F)cs2)o1	.	.	.	-	.
O=C1N(c2ccccc2C(F)(F)F)O[C@@]1(c1ccccc1)C1CCCCC1	-	-57	-	-	-
Fc1cccc(CCN2CCN=C2Nc2ccccc2)c1	-	-74.1	-	-	-
Cc1cccc(C(=O)NCN2CCN(c3ccccc3C#N)CC2)c1	-	-76	-	-	-
Cc1nc(C#N)c(N/N=C/c2c(F)cccc2Cl)o1	-	-64	-	-	-
O=C(CC1CC2CCC1C2)NCc1cccc(Cl)c1 (configuration not stated)	.	.	.	-	.
Nc1ccc2c(c1)N1CCN=C1S2	-	-64	.	-	-
COc1ccc(C(=O)N/N=C(\C)c2ccccn2)cc1OC	-	-54.1	-	-	-
O=C(COc1ccc(Cl)cc1Cl)NC(=O)N1CCOCC1	-	-58.2	-	-	-
CCC(=O)Nc1ccc2nc3c(=O)[nH]c(=S)[nH]c3nc2c1	-	-	-66.2	-	-
SMILES	DRD3 agonist	DRD3 antagonist	PI5P4Ka inh	LDHA block	PI4K2A block
COc1cc(-c2cc(C(=O)OCC(=O)NC3CC3)c3ccccc3n2)cc(OC)c1OC	32.5	-	-	-	-
O=C(O)c1ccc(-c2ccccc2C(F)(F)F)o1	-	-	.	-	-
Cc1ccc(C)c(-c2cc3ccccn3c2)c1	.	.	.	-	.
Cc1nn2c(NCCN3CCOCC3)c3c(nc2c1-c1ccccc1)CCCC3	-	-	-	-	-
CC(NC(=O)/C(C#N)=C\c1cccc(Oc2ccccc2)c1)c1ccccc1 (configuration not stated)	.	.	.	-	.
O=C(N/N=C/c1ccc(-c2ccccc2[N+](=O)[O-])o1)c1cccnc1	-	-59	-	-	-
CCC(C(=O)Nc1ccc(OC)cc1OC)n1nc(-c2ccccc2)c2c(c1=O)CCCC2 (configuration not stated)	.	.	.	-	.
CCC(=O)Nc1ccc2nc3c(=O)n(C)c(=O)n(C)c3nc2c1	-	.	.	-	-
O=C1c2ccccc2NC(c2ccc3c(c2)OCO3)N1O (configuration not stated)	-	-57	-	-	-
CCN(CC)CC(=O)NC(=O)NC1CCCCC1	.	.	.	-	.
COc1ccc(Cl)cc1N(CC(=O)Nc1c(C)n(C)n(-c2ccccc2)c1=O)S(C)(=O)=O	.	.	.	-	.
O=C(O)c1cnc(-c2ccccc2)nc1Sc1ccccc1	-	?	-	-40	-
C/C(=N\NC(=O)c1cccc(Br)c1)c1ccccn1	-	-52.8	-	-	-
CCCC(=O)OCCNc1cc(Sc2nccn2C)c2nonc2c1[N+](=O)[O-]	-	-91.9	-	-	-
Cn1cccc1C(=O)NC(=O)COC(=O)c1ccc(S(C)(=O)=O)c([N+](=O)[O-])c1	-	-77	-	-	-
Cn1cc(CNCc2ccccc2OCC(O)CN2CCc3ccccc3C2)cn1 (configuration not stated)	-	-71	-	-	-
N#C/C(=C/c1ccc(O)c(O)c1)C(=O)NCc1ccc(Cl)cc1	-	-50.3	?	-	-
Cc1[nH]n(-c2ccccc2)c(=O)c1Sc1ccc(Cl)cc1	-	-	.	-	-
Cc1cc(NCc2ccccc2)c2ccccc2n1	-	-	-	-	-
COc1ccccc1N1CCN(CCCNc2cc(=O)n(C)c(=O)n2C)CC1	-	-62	-	-	-
COc1ccc(CCNC(=O)c2cc(-c3ccc(C)cc3)nc3n[nH]c(-c4ccccc4)c23)cc1OC	74	.	.	-	-
COc1ccc(-c2cc3ccccc3n2CC(O)CN2CCC(C)CC2)cc1 (configuration not stated)	-	-110.8	-	-	-
COc1ccc(C(CNc2ccc(S(C)(=O)=O)cc2[N+](=O)[O-])N(C)C)cc1OC (configuration not stated)	-	?	-	-	-
O=S(=O)(c1ccc2c(c1)OCCO2)N1CCN(S(=O)(=O)c2cccs2)CC1	.	.	.	-	.
CCn1ncc(Br)c1CNC(=O)C1CCCN(S(=O)(=O)c2cnn(C)c2C)C1 (configuration not stated)	.	.	.	-	.
SMILES	DRD3 agonist	DRD3 antagonist	PI5P4Ka inh	LDHA block	PI4K2A block
N#CC(C#N)=C1C=CC=CN1/C(=C\c1ccco1)C(=O)c1ccccc1	-	-106	-	-	-
O=C(Nc1cccc(C(F)(F)F)c1)c1cc(-c2cccs2)on1	-	-65	.	-	-
Cc1c(Br)c(O)c(Br)c(O)c1/C=N/n1c(-c2ccccc2)n[nH]c1=S	-	-	-83.0	-	-
Cc1cc(/C=C2/C(=O)NN(c3ccccc3)C2=O)c(C)n1-c1cccc(O)c1	-	?	-56	-	-
CCOCCCNC(=O)C(c1ccc(Cl)cc1)N1CCN(c2ccccc2)CC1 (configuration not stated)	-	-	-	-	-
O=C(N/N=C/c1ccc(Br)s1)c1ccco1	-	-	-	-	-
Cc1cc(C)c(C(=O)COC(=O)c2cccs2)c(C)c1	.	.	.	-	.
Cc1ccc2cc(C#N)c(N3CCN(C)CC3)nc2c1	-	-81.8	-	-	-
CC(=O)Nc1cc(C)c(I)cc1C	.	.	.	-	.
